Experimental data published in PubChem BioAssay (NCATS).
Records with an inconclusive call do not appear. Active and inactive are the calls of the source. Calls follow the shape of the dose curve; as a rule, active = well fitted curve in the direction sought with a large enough effect; inconclusive = small, poorly fitted or top-dose-only effect, or another doubt; inactive = no such curve, though single readings can be large; an effect the other way counts as inactive or inconclusive.

Tests used:
MKL-1 = experiment: qHTS assay to identify novel small-molecules to repurpose for Merkel cell carcinoma treatment (AID 1296009); conditions: MCC and control cell lines, CellTiter-Glo viability, 72 h; series mostly up to 46 µM; also: nearly all actives have a fitted effect of over 60% in size
Outline: (§1)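 After compound transfer in DMSO, plates were kept 72 hr at 37 degree celsius. Luminescent ATP signal from CellTiter-Glo served as viability measure, normalized against DMSO and no-cell controls.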

MKL-2 = experiment: as above; conditions: MCC and control cell lines, CellTiter-Glo viability, 72 h; series mostly up to 46 µM
Outline: as §1

UISO = experiment: as above; conditions: MCC and control cell lines, CellTiter-Glo viability, 72 h; series mostly up to 46 µM
Outline: as §1

WaGa = experiment: as above; conditions: MCC and control cell lines, CellTiter-Glo viability, 72 h; series mostly up to 46 µM
Outline: as §1

C33A = experiment: Primary qHTS to identify gynecologic anti-cancer compounds using libraries of approved drugs and bioactive compounds (AID 1345084); conditions: Gynecologic cancer cell panel viability, ATPlite luminescence, 48 h; series mostly up to 57.5 µM; also: nearly all actives have a fitted effect of over 55% in size
Outline: (§2)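 Cells, 1,000 per well, were allowed to settle for 16 h at 37 C before compound addition. Five concentrations were tested for 48 h, and viability was read by ATPlite luminescence after 15 min at room temperature.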

CAOV3 = experiment: as above; conditions: Gynecologic cancer cell panel viability, ATPlite luminescence, 48 h; series mostly up to 57.5 µM
Outline: as §2

CASKI = experiment: as above; conditions: Gynecologic cancer cell panel viability, ATPlite luminescence, 48 h; series mostly up to 57.5 µM
Outline: as §2

Es-2 = experiment: as above; conditions: Gynecologic cancer cell panel viability, ATPlite luminescence, 48 h; series mostly up to 57.5 µM
Outline: as §2

HeLa = experiment: as above; conditions: Gynecologic cancer cell panel viability, ATPlite luminescence, 48 h; series mostly up to 57.5 µM
Outline: as §2

Measured: Potency
Potency is read from the fitted curve at half-maximal effect.

CC1(C)S[C@@H]2[C@H](NC(=O)C(c3ccccc3)S(=O)(=O)O)C(=O)N2[C@H]1C(=O)O (stereo partly specified)
inactive: all assays above

CCC(=O)O[C@H]1[C@H](O[C@@H]2[C@@H](C)[C@H](O[C@H]3C[C@@](C)(OC)[C@@H](O)[C@H](C)O3)[C@@H](C)C(=O)O[C@H](CC)[C@@](C)(O)[C@H](O)[C@@H](C)C(=O)[C@H](C)C[C@@]2(C)O)O[C@H](C)C[C@@H]1N(C)C
inactive: all assays above

Oc1ccccc1
inactive: all assays above

CCN(CC)CC(=O)Nc1c(C)cccc1C(=O)OC
inactive: all assays above

Nc1c(NC/C=C\COc2cc(CN3CCCCC3)ccn2)c(=O)c1=O
inactive: all assays above

Cc1ccccc1C(=O)N1CC/C(=N\OS(=O)(=O)O)c2ccc(Cl)cc21
inactive: all assays above

CCC(C(=O)OCCN1CCOC(c2ccccc2)C1C)c1ccccc1 (stereo unspecified)
inactive: all assays above

O=C(COCCOCCOCC(=O)Nc1c(I)cc(I)c(C(=O)O)c1I)Nc1c(I)cc(I)c(C(=O)O)c1I
inactive: all assays above

COc1ccccc1N1CCN(CC(O)COc2cc(OC)c(OC)c(OC)c2)CC1 (stereo unspecified)
inactive: all assays above

CO[C@@]1(NC(=O)CSC[C@@H](N)C(=O)O)C(=O)N2C(C(=O)O)=C(CSc3nnnn3C)CS[C@@H]21
inactive: all assays above

Nc1nnnn1-c1ccccc1
inactive: all assays above

CCCCCCCCCCCC[N+](C)(C)Cc1ccccc1
active: MKL-1 1060 nM | MKL-2 94.4 nM | UISO 1190 nM | WaGa 1880 nM | C33A 2510 nM | CAOV3 5620 nM | CASKI 2240 nM | Es-2 7940 nM | HeLa 10000 nM

Cc1ccc(Cl)c(OCC(O)CNC(C)(C)C)c1 (stereo unspecified)
inactive: all assays above

CN(C(=O)C(Cl)Cl)c1ccc(OC(=O)c2ccco2)cc1
inactive: all assays above

CCN(CC)CCN
inactive: all assays above

O=C(O)c1ccc(OCCN2CCCCC2)cc1
inactive: all assays above

CC(=O)c1cc2ccccc2s1
inactive: all assays above

CN1C(=O)c2ccccc2C1=O
inactive: all assays above

CC(C)C(=O)Nc1cccc(C(F)(F)F)c1
inactive: all assays above

OC(CCCN1CCCCC1)(c1ccccc1)c1ccccc1
inactive: all assays above

C[C@H]1NCc2cc(-c3ccc4c(=O)c(C(=O)O)cn(C5CC5)c4c3OC(F)F)ccc21
inactive: all assays above

CN(CC1(C)CCCO1)S(=O)(=O)c1ccc(Cl)c(S(N)(=O)=O)c1 (stereo unspecified)
inactive: all assays above

Cc1ccccc1N1CCN(CCc2nnc3n2CCCC3)CC1
inactive: all assays above

CN1Cc2cc(C(=O)N3CCC(C4CCNCC4)CC3)ccc2N[C@@H](CC(=O)O)C1=O
inactive: all assays above
